Here are results for 89 molecules from PubChem BioAssay AID1259415 (National Center for Advancing Translational Sciences (NCATS), 2018).

Each structure is given as a SMILES string. The campaign covered roughly 410,000 compounds. About 18,000 (4.4%) were called active. Roughly 7% stayed inconclusive and do not appear here. This is one part of a sample in which actives are shown more often than they occur. Rule as the data show it: active = activity change below about -60%; inconclusive = no clear call, values can overlap the other calls; inactive = above about -39%.
% is scaled to controls: 0 for no effect and ±100 for the full control effect.

The assay can be described thus: qHTS Assay for inhibitors of the human cytomegalovirus (HCMV). The following applies: HFF cells, HCMV-luciferase reporter, 72 h; at 57.5 µM; active compounds read low. The procedure, abridged: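 Screen run at 2 compound doses on HFFs infected with reporter HCMV, MOI 1 PFU/cell. Luciferase activity from cell lysates at 72 h post infection gave inhibition relative to buffer-only and Salinomycin wells.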
A general note: In qHTS, concentration-response curves come from the screen itself.
For `CCOc1ccc(CN2CCN(CCCc3ccccc3)C(CCO)C2)cc1` (centres undefined), the activity change, negative = inhibition was 37.5% (inactive). Next, `CCOC(=O)c1c(C)oc2ccc(N(C(=O)c3ccncc3)S(=O)(=O)c3ccc(CC)cc3)cc12`: -6.14% (inactive); `Cc1c(NC(=O)c2cc(=O)c3ccccc3o2)c(=O)n(-c2ccccc2)n1C`: 2.18% (inactive); `C/C(=N\NC(=O)c1ccccc1F)c1ccccn1`: -113% (active). Next, `CCc1ccccc1NC(=O)Cn1c(=O)n(CC2CCC(C(=O)NCCc3ccccc3)CC2)c(=O)c2ccccc21` (centres undefined): 17.8% (inactive); `CN(C(=O)COC(=O)CNC(=O)C12CC3CC(CC(C3)C1)C2)c1ccccc1`: 5.66% (inactive). The same measure for `CCOC(=O)c1sc(/N=C/C2=C(O)CC(C)(C)CC2=O)c(C(=O)OCC)c1C`: -33.1% (inactive); for `Cc1ccc(-c2nc3cccc(C)n3c2Nc2ccc3c(c2)OCCO3)cc1`: 76% (inactive). Turning to `O=C1/C(=C/c2cccs2)CCC1C1CCCC1` (centres undefined), the activity change, negative = inhibition is -34.7% (inactive). Regarding `CCc1ccc(NS(=O)(=O)c2ccc3[nH]cc(C(=O)NCCc4cccc(C)c4)c(=O)c3c2)cc1`, the activity change, negative = inhibition is 93.7% (inactive). Next, `COc1ccc2cc(CNc3ccc(OC)c(OC)c3)c(=O)n(CC(=O)Nc3ccccc3F)c2c1`: 9.9% (inactive); `CCCN(CCC)CCCNC(=O)Cn1cc2c(n1)-c1c(oc(C(=O)N3CCCC3)c1C)CC2`: -39.7% (inactive); `c1ccc(Cc2nn3c(Cn4cnc5ccccc54)nnc3s2)cc1`: -65.2% (active).

Consider `CCOc1ccc(CCNC(=O)Cn2nc(CC)n3c(cc4sc(CC)cc43)c2=O)cc1OCC`, for which the activity change, negative = inhibition is -8.37% (inactive). The same measure for `COC(=O)c1cc(NC(=O)CCS(=O)(=O)c2cc(Br)cc3c2N(C(=O)C2CC2)CC3)cc(C(=O)OC)c1`: 3.41% (inactive); for `C=CCN(CC=C)S(=O)(=O)c1ccc(C(=O)Nc2nc3c(s2)CCc2ccccc2-3)cc1`: -86.4% (active); for `O=C(Nc1ccc2nc(SCC(=O)N3CCCc4ccccc43)sc2c1)c1ccc(Cl)cc1`: 95.5% (inactive).

Regarding `CSc1nn(Cc2cccc(C)c2)c(N)c1S(=O)(=O)c1ccccc1`, the activity change, negative = inhibition was -39.1% (inactive).

Take `Cc1cc(C)cc(NC(=O)c2cnc3sc(N4CCCC4)nn3c2=O)c1`: the activity change, negative = inhibition was -28.7% (inactive). Next, `COc1ccccc1NC(=O)CSC1=Nc2ccccc2C2=NC(CC(=O)NCc3cccs3)C(=O)N12` (centres undefined): 11.4% (inactive). Turning to `c1ccc2sc(SNC3CCCCC3)nc2c1`, the activity change, negative = inhibition was 15% (inactive). Take `Cc1cc(NC(=O)CCC(=O)N(c2cccc(F)c2)C(C(=O)NC2CCCC2)c2ccncc2)no1` (centres undefined): the activity change, negative = inhibition was -19.9% (inactive). Next, `CCCNS(=O)(=O)c1ccc(CCC(=O)N2CCCC2)cc1`: -28.5% (inactive); `COCCn1c(CN2CCC(Cc3ccccc3)CC2)nc2c1c(=O)n(C)c(=O)n2C`: -64.7% (active); `COc1ccccc1C(=O)Nc1c(C(=O)Nc2ccc(C)cc2)oc2ccccc12`: 14.6% (inactive).

Take `CC(=O)c1nn(-c2ccc(OC(F)(F)F)cc2)nc1Nc1ccccc1`: the activity change, negative = inhibition was -19.8% (inactive). For the molecule `COc1ccc(CNC(=O)/C(C#N)=C/c2cccc(OC)c2OC)cc1`, the activity change, negative = inhibition is -83.6% (active). As for `CCOc1ccccc1C(=O)NC1(C(F)(F)F)NC(=O)N(CCc2ccc(OC)c(OC)c2)C1=O` (centres undefined), the activity change, negative = inhibition is -4.49% (inactive). For `COc1ccc(-c2c3c(=O)n(C)c(=O)n(C)c3c3c(C)nc4ccccc4n23)cc1`, the activity change, negative = inhibition was 6.41% (inactive). Regarding `CC(Sc1nnc2c(n1)C1CCC2(C)C1(C)C)C(=O)Nc1ccccc1` (centres undefined), the activity change, negative = inhibition is -60.9% (active).

Regarding `COc1ccc(CCNc2nc(-c3ccc(F)cc3)cc(C(F)(F)F)n2)cc1OC`, the activity change, negative = inhibition is -24.7% (inactive). Regarding `CCC(C)(C)n1nnnc1C(c1cccs1)N1CCN(c2nc3ccccc3s2)CC1` (centres undefined), the activity change, negative = inhibition was -76.3% (active). Next, `Cc1ccc(C(=O)Nc2cc3c(cc2N2CCCC2)n(C)c(=O)c(=O)n3C)cc1`: 0.153% (inactive); `COc1ccccc1C1C(C(=O)N2CCCCC2)=C(C)Nc2nc3ccccc3n21` (centres undefined): 1.21% (inactive); `CC12CCC(=O)N1C(C(=O)NCCN1C(=O)S/C(=C\c3ccccc3F)C1=O)CS2` (centres undefined): -21.8% (inactive). Consider `CCOC(=O)c1oc2ccc(S(=O)(=O)n3nc(-c4ccccc4OC)cc3N)cc2c1C`, for which the activity change, negative = inhibition is 0.413% (inactive).

For `CCC(CC)C(=O)N1CCc2cc(OC)c(OC)cc2C1COc1ccc(F)cc1` (centres undefined), the activity change, negative = inhibition was -15.5% (inactive). Turning to `COCCNC(=O)c1ccc2c(c1)ncn2-c1ccc(C)c(Cl)c1`, the activity change, negative = inhibition is 52.5% (inactive). As to `Cn1cc(C(=O)NCc2ccccc2F)cn1`, the activity change, negative = inhibition is 3.61% (inactive).

As for `COCCn1cnnc1SCC(=O)Nc1cccc(S(=O)(=O)N2CCCCC2)c1`, the activity change, negative = inhibition is -23.6% (inactive).

Take `NC(=O)c1ncc(C(F)(F)F)cc1Oc1ccc(F)cc1`: the activity change, negative = inhibition is 0.451% (inactive). The same measure for `C=CCNc1nc(N)c([N+](=O)[O-])c(NC2CCCCC2)n1`: -9.3% (inactive); for `COc1ccccc1N(CC(=O)N/N=C(\C)c1ccccc1O)S(=O)(=O)c1ccc(C)cc1`: -68.7% (active); for `N#CCC(=O)NC(=O)NCC1CC1`: -12.8% (inactive).

Regarding `CCOC(=O)c1c(NC(=O)c2ccc(S(=O)(=O)N(CC)CC)cc2)sc2c1CCCCC2`, the activity change, negative = inhibition was 49.3% (inactive). Regarding `O=C(CN1CCSCC1)N/N=C/c1ccc(F)cc1F`, the activity change, negative = inhibition is -10.6% (inactive).

As to `CC1(C)OC(=O)C2=C(CC(CCc3ccccc3)OC2c2ccc(Cl)cc2)O1` (centres undefined), the activity change, negative = inhibition was 7.29% (inactive).

For `CCc1ccccc1NC(=O)CN(C)S(=O)(=O)c1ccc2c(c1)c(=O)n(C)c(=O)n2C`, the activity change, negative = inhibition is 14.6% (inactive). With `COc1ccc(CCC(=O)Nc2ccc(Cl)c(S(=O)(=O)N3CCOCC3)c2)cc1OC`, the activity change, negative = inhibition was -69% (active).

Take `CCNC(=O)c1cnn(-c2ccccc2)c1-c1ccccc1`: the activity change, negative = inhibition was -99.9% (active). The same measure for `CC(C)(C)C(=O)c1c(N)[nH]c(C(=O)c2ccccc2)c1-c1ccc(F)cc1`: -5.27% (inactive); for `O=C(OCCO)c1cc(Cl)c(C(=O)OCCO)cc1Cl`: -29.4% (inactive). On to `O=C(Nc1ccc(Br)cn1)C1CCN(S(=O)(=O)c2cccs2)CC1`, for which the activity change, negative = inhibition is -89.3% (active).

Consider `Cc1oc2ccc(O)c(CN3CCOCC3)c2c1C(=O)Nc1cccc(Cl)c1C`, for which the activity change, negative = inhibition was 0.476% (inactive). Consider `CCN1CCN(Cc2nc3c(c(=O)n(C)c(=O)n3C)n2CC(=O)c2ccccc2)CC1`, for which the activity change, negative = inhibition is -5.14% (inactive). `Cc1cccc(NC(=O)CN(c2ccc(C(C)C)cc2)S(=O)(=O)c2c(C)nn(C)c2C)c1C`: the activity change, negative = inhibition is -17.9% (inactive). In the case of `CCCCN1C(N)=NC[C@@H]1CC1CCCCC1`, the activity change, negative = inhibition was -18.4% (inactive). As to `CN(C)S(=O)(=O)c1cccc(NC(=O)COC(=O)C2(c3ccccc3F)CCCC2)c1`, the activity change, negative = inhibition was -26.2% (inactive). The same measure for `COc1cccc(Nc2nc3ccccc3c3nncn23)c1`: 15% (inactive); for `CCn1cc(C(=O)N2CC=C(c3ccccc3)CC2)c(=O)c2ccc(C)nc21`: -108% (active); for `CC(C)CCNC(=O)CSc1nc2ccccc2nc1Cc1ccc(Cl)cc1`: -7.66% (inactive). Regarding `COc1cc(Br)c(-c2sc(Nc3ccccc3)n[n+]2-c2ccccc2)cc1OC`, the activity change, negative = inhibition is 25.2% (inactive). On to `CC(c1ccco1)N(C(=O)c1ccc(S(=O)(=O)N2CCCCC2)cc1)c1ccccn1` (centres undefined), for which the activity change, negative = inhibition is -14.3% (inactive). `COc1ccc(NC2=CC(=S)NC(C)(C)C2)cc1`: the activity change, negative = inhibition is 42.8% (inactive). Consider `CCOc1ccc(CNC(=O)c2ccc3nc(CC)c(CC)nc3c2)cc1OC`, for which the activity change, negative = inhibition was -2.8% (inactive). Next, `CCC(=O)N1CCc2cc(Br)c(S(=O)(=O)NCCN3CCCCC3CC)cc21` (centres undefined): -8.58% (inactive).

Take `O=C(COC(=O)c1cncc(Br)c1)Nc1ccc(S(=O)(=O)N2CCOCC2)cc1`: the activity change, negative = inhibition is -8.88% (inactive). On to `O=C(Nc1ccc(Cl)cc1C(=O)c1ccccc1)c1cc(Cl)cc(Cl)c1`, for which the activity change, negative = inhibition was 5.04% (inactive). The same measure for `COCCNc1ncnc2c1c(-c1ccccc1)cn2-c1ccc(C)c(Cl)c1`: -33.4% (inactive). For `CCc1ccc(N2C(=O)CN(S(=O)(=O)CC)CC2(C)C(=O)NC2CCCCC2)cc1` (centres undefined), the activity change, negative = inhibition was 0% (inactive).

In the case of `COc1ccc(OC)c(NC(=O)CSc2nc3ccccc3nc2N2CCCCC2)c1`, the activity change, negative = inhibition was 19.8% (inactive). Next, `CCc1cccc(NC(=O)CSc2nccn2C)c1`: 73.7% (inactive); `O=c1c(=O)n(Cc2c(F)cccc2Cl)ccn1Cc1ccccc1`: -4.43% (inactive); `Cc1cc(OCC(=O)NCC2(N(C)C)CCCCC2)cc(C)c1Cl`: -11.2% (inactive).

Turning to `CCN1CCC(O)(/C=C/c2ccc(C)cc2)C(C(=O)/C=C/c2ccc(C)cc2)C1` (centres undefined), the activity change, negative = inhibition is -101% (active). As to `N#Cc1ccc(C2=CC(=O)C[C@H](c3ccc(Cl)cc3)C2)cc1`, the activity change, negative = inhibition was 10.5% (inactive). Take `CC(C)(C)c1ccc(Oc2ccc(N)cc2)cc1`: the activity change, negative = inhibition was -86.3% (active). The same measure for `CC(C)n1ncc2c(C(=O)Nc3ccc(CC#N)cc3)cc(C3CC3)nc21`: 30.4% (inactive); for `CCN1CCN(CCCNC(=O)c2cnn(-c3ccc(C)cc3C)c2C2CCN(C(=O)OC(C)(C)C)CC2)CC1`: -13.5% (inactive). The same measure for `COc1ccc(N2CCN(S(=O)(=O)CCNC(=O)C(c3ccccc3)c3ccccc3)CC2)cc1`: 1.25% (inactive); for `O=C(NCc1ccc2c(c1)CCN2C(=O)c1ccccc1)c1ccccc1`: 13.7% (inactive); for `Cc1ccc(C(C)C)cc1OCCN1CCCC1`: 2.84% (inactive). Next, `O=C(CSc1oc(-c2ccc(F)cc2)nc1S(=O)(=O)c1ccc(Br)cc1)NC1CCCCC1`: 5.22% (inactive); `Cc1c(Cl)c([N+](=O)[O-])nn1Cc1ccc(C(=O)N/N=C\c2cc(Cl)ccc2O)o1`: -93.7% (active); `COc1ccc(-c2nn(CC(=O)NC3CCCC3)c3c2cnc2ccc(F)cc23)cc1`: 35.7% (inactive). Consider `O=C(CCCC(=O)N(CC(=O)NC1CCCC1)Cc1ccccc1Cl)Nc1ccccn1`, for which the activity change, negative = inhibition was -99.6% (active).

Take `Cc1ccc2nc(CN3CCN(S(=O)(=O)c4ccc(C)c(C)c4)CC3)oc2c1`: the activity change, negative = inhibition was 1.05% (inactive). The same measure for `O=S(=O)(c1ccc(F)cc1)N1CCN=C1SCc1cccc(F)c1`: -18.5% (inactive). Next, `O=C(CCCN1C(=O)/C(=C\c2ccccc2)SC1=S)Nc1ccccc1O`: -94.8% (active).
